{
  "source": "PubChem BioAssay (NCI)",
  "note": "This is part of a sample that, as a whole, favours compounds with a hit. Of some 83,000 tested, about 20% had one in any assay.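 In brief: 96-well plates, 48 h treatment, single concentration, percent growth endpoint.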 A number with no mark means an inactive call. Calls of active or inactive are those of the source. How the source made its calls: active means growth percent below 10; inactive means the rest.",
  "data": [
    {"system": "TK-10 renal", "assay": "NCI-60 one-dose screen, 48 h (100 = growth as untreated, 0 = no growth, -100 = all killed)", "conditions": "10 µM unless noted", "values": [
      {"smiles": "CCOc1ccc(NC(=O)Nc2cc(C(C)C)ccc2C)cc1", "growth": "55%"},
      {"smiles": "NS(=O)(=O)c1ccc(-n2nc(-c3ccc(Cl)cc3)ccc2=O)cc1", "growth": "123%"},
      {"smiles": "COC(OC)C1(c2ccccc2)NC(=O)NC1=O", "note": "(centres undefined)", "growth": "101%"},
      {"smiles": "CC1=C[S+](c2ccccc2)c2cccc3cc4ccccc4c1c23", "note": "(centres undefined)", "growth": "2.15% (active)"},
      {"smiles": "O=C(Nc1ccccc1F)Nc1ccccc1Cl", "growth": "125%"},
      {"smiles": "O=C(C[n+]1ccccc1Cl)c1ccc2c(c1)CCCC2", "growth": "92.8%"},
      {"smiles": "COc1cc(-c2nc3sc(C)cn3c2/C=C2\\C(=O)Nc3ccccc32)c(Br)c(OC)c1OC", "growth": "56.5%"},
      {"smiles": "CC1(C)N=C(N)N=C(N)N1c1cccc(CCCCc2ccccc2)c1", "growth": "17.9%"},
      {"smiles": "COc1ccc(/C=C2\\CS(=O)(=O)C/C(=C\\c3ccc(OC)cc3)C2=O)cc1", "growth": "2.72% (active)"},
      {"smiles": "CN1CCN(CC(O)COc2c(Br)c(Br)c(Br)c3c2OC(C)(C)C3)CC1", "note": "(centres undefined)", "growth": "74.1%"},
      {"smiles": "CC1(C)N=C(N)N=C(N)N1c1ccc(OCC(=O)Nc2ccccc2)c(Cl)c1", "growth": "57.6%"},
      {"smiles": "COc1ccc2c(c1)nnc1c3cccnc3[nH]c21", "growth": "11.8%"},
      {"smiles": "CC(=O)N[C@@H](CNC(=O)c1cc(NC(=O)c2cc(NC(=O)c3cc(NC(=O)c4nccn4C)cn3C)cn2C)cn1C)CC(=O)Nc1cn(C)c(C(=O)Nc2cc(C(=O)Nc3cc(C(=O)Nc4cc(C(=O)NCCCN(C)CCCNC(=O)c5cccc(C(=O)O)c5)n(C)c4)n(C)c3)n(C)c2)n1", "growth": "93.1%"},
      {"smiles": "Nc1ccc(S(=O)(=O)Nc2cc(I)cc(I)c2)cc1", "growth": "107%"}
    ]}
  ]
}
